KLF5 inhibitor: kruppel-like factor 5 inhibition | DLD-1 KLF5 promoter-luciferase reporter, luminescence | inhibition, % at 5 µM | hit rate 0.23% among 290,000 | AID 1700;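 active = inhibition above a per-plate limit of that plate's mean compound inhibition plus 3 SD, cut at about 60% in these data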;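 also: 0% = DMSO wells and 100% = LY294002 at 200 µM; higher means less KLF5 promoter-driven luciferase light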
aSyn 5UTR inh: 5' untranslated region of α-synuclein, MLPCN primary screen; alpha-synuclein 5'UTR reporter, inhibitor activity; inhibition, % (tested at 7.5 µM); hit rate 0.82% among 300,000; in the data active = inhibition above about 60%;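 also: H4 neuroglioblastoma cells stably carrying SNCA 5'UTR luciferase fusion; 0% = DMSO wells and 100% = positive control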
IEC-6 tox: IEC-6 cytotoxicity, counter-screen for KLF5 inhibitors. luminescence viability. inhibition, % at 5 µM. hit rate 0.78% among 290,000; in the data active = inhibition above about 22%;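 also: 0% = plate median of test compound wells and 100% = cytotoxic reference compound wells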
Ba/F3 V617F tox: reduce viability of Ba/F3 cells dependent on JAK2V617F | Ba/F3 EpoR-JAK2V617F viability, ATP luminescence | inhibition, % at 5.6 µM | hit rate 1.1% among 220,000 | AID 1446;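 active = inhibition above the campaign mean plus 3 SD over all tested compounds, cut at about 24% in these data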;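 also: cytokine-independent growth of Ba/F3 cells driven by EpoR plus mutant JAK2; 0% = DMSO-treated cells and 100% = JAK inhibitor I control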
BaF3 parental: reduces parental Ba/F3 cell viability, JAK2V617F counter-screen; AID 1486; inhibition, % at 5.6 µM; hit rate 1.1% among 220,000; CellTiter-Glo ATP luminescence;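 active = inhibition above a per-campaign cutoff, the mean inhibition of all tested compounds plus 3 SD, cut at about 27% in these data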;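 also: 0% = DMSO wells and 100% = JAK Inhibitor I control wells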
APP 5UTR inh: APP translation inhibition; SH-SY5Y APP 5'UTR-luciferase reporter, luminescence; inhibition, % at 2 µM; hit rate 0.82% among 190,000; AID 1285;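 active = inhibition above a set limit, derived from the sample mean plus 3 SD, cut at about 45% in these data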
An asterisk follows results filed as active; . = not tested or not shown. Sampled rows, rich in hits. Any-hit rate of the full collection: about 2.2%.

SMILES	KLF5 inhibitor	aSyn 5UTR inh	IEC-6 tox	Ba/F3 V617F tox	BaF3 parental	APP 5UTR inh
CN1CCc2c(sc(NC(=O)Cc3ccccc3)c2C(N)=O)C1	-16	3	4	.	.	.
CN(Cc1ccsc1)C(=O)Cn1cc(Br)ccc1=O	-63	-97	1	.	.	.
COC(=O)c1c(NC(=O)c2ccccc2)sc2c1CC(C)(C)NC2(C)C	-17	4	3	1	1	10
N#CCc1ccc(NC(=O)/C=C/c2ccc([N+](=O)[O-])o2)cc1	-16	-38	6	94*	83*	56*
C=CCN(C(=O)CSC1=NC(=O)CN1C(C)=O)c1nc(C)c(-c2ccccc2)s1	-56	-118	-9	2	8	-35
CCN(CC)CCCNC(=O)c1cc2c(-c3ccc(Cl)cc3)nn(C)c2s1	-14	-39	14	7	29*	-3
Cc1cc(C)c[n+](C2=C([O-])c3ccccc3C(=O)/C2=N\S(=O)(=O)c2cccs2)c1	-1	24	-5	-1	0	-5
O=C(/C=C/c1ccccc1)Nc1ccc2c(c1)OCCO2	-51	55	0	-1	6	-152
CCCNC(=O)c1ccc2c(=O)c(O)c(-c3ccc(OC)cc3)[nH]c2c1	.	88*	.	.	.	.
CCCNC(=O)c1ccc2c(=O)c(O)c(-c3ccc(C)cc3)[nH]c2c1	.	69*	.	.	.	.
O=C(CCNC(=O)C1CCN(S(=O)(=O)c2ccccc2)CC1)Nc1ccccc1	-12	29	2	.	.	.
Cc1cccc(OCc2nnc(SCC(=O)N3CCCCC3)o2)c1	-1	9	-5	.	.	.
O=C(/C=C/Nc1ccc(S(=O)(=O)Nc2cnc3ccccc3n2)cc1)c1ccccc1	-16	15	-1	-1	52*	.
CC#CCNCc1ccccc1	-42	11	-6	2	35*	-2
O=C(Sc1ccc(Cl)cc1)c1ccccn1	.	-8	.	.	.	.
COc1ccc(Nc2oc(COc3ccccc3F)nc2C#N)cc1	-20	38	4	-1	3	-1
CCOC(=O)C1=C(N)n2c(s/c(=C\c3cccs3)c2=O)=C(C(=O)OCC)C1c1cccs1 (configuration not stated)	6	29	18	42*	54*	3
Fc1cc(F)cc(NC(=S)N2CCN(c3ncccn3)CC2)c1	-1	8	3	36*	27*	5
Cc1ccc(C(=O)N/C(=C\c2ccc(-c3cccc([N+](=O)[O-])c3)o2)C(=O)NCCCN(C)C)cc1	-22	-16	-7	.	.	.
O=C(Nc1ccc2c(c1)OCCO2)c1cc(F)c(F)cc1Cl	-104	-195	-2	.	.	.
O=C(OCN1C(=O)c2ccccc2C1=O)c1cccs1	11	-1	-2	2	94*	-37
O=Cc1cc2ccccc2nc1SCc1ccc(Cl)c(Cl)c1	-18	109*	1	-3	-1	8
Oc1ccc(N=Nc2ccc3c(c2)OCCO3)c2cccnc12	-6	104*	-7	-1	2	35
COc1ccc(C2C3=C(Nc4ncnn42)c2ccccc2CCC3)cc1 (configuration not stated)	-13	27	2	-2	-1	10
OC1(c2cccc(C(F)(F)F)c2)CCN(c2ncnc3c2[nH]c2ccc(F)cc23)CC1	-13	.	-1	20	35*	15
SMILES	KLF5 inhibitor	aSyn 5UTR inh	IEC-6 tox	Ba/F3 V617F tox	BaF3 parental	APP 5UTR inh
CS(=O)(=O)N1CCCC(C(=O)NCCCN2CCC(Cc3ccccc3)CC2)C1 (configuration not stated)	-18	-2	-4	-1	96*	11
Clc1cccc(CN2CCCCCC2)c1	-2	-9	-1	.	.	.
CN(C)CCCNS(=O)(=O)c1ccc(N2CCN(Cc3ccc4c(c3)OCO4)CC2)c([N+](=O)[O-])c1	-2	-8	6	.	.	.
CC(C)NC(=O)COC(=O)c1ccccc1CSC1=NCCS1	1	-2	-1	.	.	.
CCc1ccc(S(=O)(=O)/N=C2\C=C(Nc3cccc(C(=O)O)c3)C(=O)c3ccccc32)cc1	-41	30	3	.	.	.
COc1ccc(-c2cc(C(=O)N3CCOCC3)no2)cc1	-31	73*	-1	.	.	.
Cc1c(C(C)NC(=O)c2cc(COc3cccc4cnccc34)on2)cnn1C (configuration not stated)	-11	-15	1	.	.	.
CCOc1ccc(/C=N/NC(=O)c2cc3c(OC)cc(OC)c(OC)c3[nH]2)cc1	-5	-78	7	.	.	.
Cc1ccc(-c2cc3c(nn2)-c2ccccc2C3=O)cc1	-41	86*	11	6	2	.
O=c1ccc(C(F)(F)F)cn1Cc1cc(=O)n2ccsc2n1	4	-27	-6	-3	4	4
C/C(=N/NC(=O)c1ccccn1)c1ccc(O)cc1	-85	-90	0	-5	0	.
Cc1cc2cc(CN(Cc3ccco3)S(=O)(=O)c3c(C)ccc4nsnc34)c(=O)[nH]c2cc1C	-13	89*	-1	-1	5	4
Cc1ccc(Oc2c(F)c(F)nc(N3CCCC3)c2F)cc1	-27	1	-7	0	2	-1
COc1ccc(C2CC(c3c(O)cc(C)oc3=O)=NCCS2)c(OC)c1 (configuration not stated)	-48	.	6	-3	1	93*
COc1ccc(CCNC(=O)[C@H](C)N2C(=O)N3CCc4c([nH]c5ccccc45)[C@@]3(C)C2=O)cc1	14	23	-3	.	.	.
O=C(N/N=C/c1cc(Br)ccc1O)C(=O)Nc1ccccc1OC(F)(F)C(F)F	36	82*	8	5	3	31
CC(C)c1ccc(-n2c(-c3ccccc3)c[n+]3c2CCc2ccccc2-3)cc1	29	78*	41*	99*	92*	13
COc1ccc(C2=NCC(CSc3nnc(-c4ccc5c(c4)OCO5)o3)S2)cc1 (configuration not stated)	-16	-15	-1	-1	51*	-1
O=C(C[N+]1(CC#Cc2ccccc2)CCCCC1)c1ccc(Cl)cc1	-10	-3	9	0	38*	-2
Cc1csc(NC(C)c2nc3cc(Cl)c(N4CCCCC4)cc3n2CCOCCO)n1 (configuration not stated)	.	1	.	.	.	.
Cc1cc(=O)[nH]c(SCC(=O)/C=C2\N(C)c3ccccc3C2(C)C)n1	-8	2	5	67*	62*	6
Oc1cc2c(cc1CN1CCc3ccccc3C1)OCO2	-19	14	6	.	.	.
COc1ccc(F)cc1CN1CCN(c2ncnc3scc(-c4ccccc4)c23)CC1	-9	98*	2	-1	0	.
COc1cccc(-c2nnc(Nc3nc4c(F)cccc4s3)o2)c1	-74	-145	-3	0	2	-49
CCC(=O)Nc1ccc(C(=O)Cn2ncc(Cl)c(Cl)c2=O)cc1	28	-53	18	78*	45*	.
O=S(=O)([N-]c1nc2ccccc2nc1-n1cc[n+](Cc2ccccc2)c1)c1ccccc1	0	-30	7	3	0	.

From PubChem
